# Screens: PubChem, National Center for Advancing Translational Sciences (NCATS)
# CHX counter – Cycloheximide Counterscreen for Small Molecule Inhibitors of Shiga Toxin; cell reporter, cycloheximide protein synthesis inhibition counterscreen; 300,000 compounds, 12% hits; max response, %; in the data active = max response mostly above about 13%, no sharp cut-off; inactive = mostly below about 14%; note: read at 38.3 µM for the half of the compounds with a filed dose; 0% is about no effect
# Shiga inhibitor – A qHTS for Small Molecule Inhibitors of Shiga Toxin | inhibition, % at 38.7 µM | 290,000 compounds, 9.2% hits | Vero cells, Shiga toxin protein synthesis inhibition reporter; in the data active = inhibition mostly above about 28%, no sharp cut-off; inactive = mostly below about 43%; note: 0% is about no effect
# Giardia FBPA inh – qHTS Assay for Inhibitors of Fructose-1,6-bisphosphate Aldolase from Giardia Lamblia. A8B2U2. purified Giardia FBPA. Potency, µM (titrated, usually from 59.6 µM), inactives show at the top dose activity, negative = inhibition, hits mostly inhibitors. 290,000 compounds, 0.71% hits; note: potency is the fitted concentration of half-maximal effect; % is set by controls: 0 for no effect and ±100 for the full control effect; nearly all actives have a fitted effect of over 55% in size
#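 Giardia FBPA (40 nM reagent) was preincubated 10 min at RT with compound (up to 57.5 uM final), then substrate plus GAPDH/TPI/NAD/arsenate coupling system with diaphorase/resazurin was added; resorufin fluorescence (525/598 nm) was read after 20 min.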
# Tb PYK inh – qHTS of Trypanosoma Brucei Inhibitors; pyruvate kinase (Trypanosoma brucei), Q57TT1; TbPYK enzyme, Kinase-Glo Plus ATP luminescence, 45 min; Potency, µM (titrated, usually from 76.8 µM), for the others: top-dose activity, negative = inhibition, hits mostly inhibitors; 410,000 compounds, 0.12% hits; AID 624173, 2012; note: potency is the fitted concentration of half-maximal effect; % is set by controls: 0 for no effect and ±100 for the full control effect; nearly all actives have a fitted effect of over 50% in size
#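 ADP (130 uM final) triggers the TbPYK reaction after compound addition; incubation is 45 min at room temperature. Kinase-Glo Plus is then added and luminescence imaged. Normalized data are fitted to concentration-effect curves.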
# RE007 growth inh – qHTS Assay for Inhibitors of the HIV-1 protein Vpr | S. pombe RE007 Vpr strain, BacTiter-Glo ATP luminescence, 24 h | Potency, µM (series often up to 92.2 µM), without a hit: top-dose activity change, negative = less growth, usual class: inhibitors | 360,000 compounds, 0.21% hits | AID 651644, 2012; active = well fitted falling curve with a large enough effect; inconclusive = small, poorly fitted or top-dose-only effect; inactive = no such curve, though single readings can be large or run the other way; note: potency is the fitted concentration of half-maximal effect; % is set by controls: 0 for no effect and ±100 for the full control effect; nearly all actives have a fitted effect of over 50% in size
#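 Fission yeast strain RE007, carrying one chromosomally integrated HIV-1 vpr copy, was seeded at OD 0.01 in PMG+AL medium with 23 nL pinned compound. After 24 h at 30 °C and 99% humidity, viability was read by BacTiter-Glo luminescence.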
# LmPK inhibitor – qHTS Assay for Inhibitors of Leishmania Mexicana Pyruvate Kinase (LmPK). Q27686. purified LmPK, Kinase-Glo ATP luminescence, 1 h. Potency, µM (series often up to 57.5 µM), without a hit: at the top dose activity change, negative = inhibition, usual class: inhibitors. 290,000 compounds, 0.37% hits. AID 1721, 2009; note: potency is the fitted concentration of half-maximal effect; % is set by controls: 0 for no effect and ±100 for the full control effect
# Target sequence (Q27686 whole entry, looked up): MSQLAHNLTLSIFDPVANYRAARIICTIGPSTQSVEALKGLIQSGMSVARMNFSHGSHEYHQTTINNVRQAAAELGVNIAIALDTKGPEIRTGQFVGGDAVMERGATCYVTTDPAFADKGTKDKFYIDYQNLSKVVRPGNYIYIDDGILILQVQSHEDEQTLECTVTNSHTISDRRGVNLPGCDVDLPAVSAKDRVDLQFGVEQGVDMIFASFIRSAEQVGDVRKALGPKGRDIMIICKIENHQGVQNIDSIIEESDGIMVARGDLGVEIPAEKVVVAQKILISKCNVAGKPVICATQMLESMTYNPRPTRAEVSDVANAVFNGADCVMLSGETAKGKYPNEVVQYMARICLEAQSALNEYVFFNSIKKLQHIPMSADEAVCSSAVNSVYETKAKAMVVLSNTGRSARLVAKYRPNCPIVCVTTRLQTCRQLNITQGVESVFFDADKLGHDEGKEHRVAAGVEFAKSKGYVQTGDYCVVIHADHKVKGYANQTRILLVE
#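 Kinase-Glo luminescence read after 1 h RT reaction of 0.1 nM LmPK with 0.5 mM PEP and 0.1 mM ADP. Activity scaled between uninhibited and enzyme-free controls.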
# Starred values were filed as active, the others as inactive; ? = inconclusive; nt = not tested or not shown; [ ] = another dose, or the depositor's remark. The entries come from a sample that favours hits as a whole. Unless noted, calls come from the whole dose curve; as a rule, active = well fitted curve in the direction sought with a large enough effect; inconclusive = small, poorly fitted or top-dose-only effect, or another doubt; inactive = no such curve, though single readings can be large; an effect the other way counts as inactive or inconclusive.
SMILES,CHX counter,Shiga inhibitor,Giardia FBPA inh,Tb PYK inh,RE007 growth inh,LmPK inhibitor
CC(=O)Nc1cccc(NC(=O)CSc2n[nH]c(-c3ccccc3)n2)c1,nt,nt,nt,-1.7%,-13.3%,nt
CCNc1nc(Oc2ccc(C(=O)OC)cc2)nc(N(C)C)n1,4.0,8.7,1.8%,-2.0%,20.1%,-2.1%
COC(=O)c1c(NC(=O)c2cccs2)sc2c1CCC(C)C2 (stereo unspecified),-3.3,34.5,-10.2%,7.6%,-16.7%,-2.0%
CC(C)(C)OC(=O)NCC12C=CC(O1)C1C(=O)N(Cc3ccccc3)C(=O)C12 (stereo unspecified),-0.9,-3.9,2.8%,-1.7%,44.7µM*,-3.2%
COc1cc(Nc2ccc(S(N)(=O)=O)cc2)c([N+](=O)[O-])nc1[N+](=O)[O-],-2.8,nt,-5.8%,-4.6%,-4.6%,7.2%
Cc1cc(C(=O)CSc2nnc(-c3ccccc3)o2)c(C)n1CC1COc2ccccc2O1 (stereo unspecified),9.4,38.8*,14.7%,-6.4%,1.8%,-1.2%
CN(Cc1cn(Cc2ccc(Cl)cc2)nn1)C1CN(Cc2cn(Cc3ccc(Cl)cc3)nn2)S(=O)(=O)C1 (stereo unspecified),nt,nt,nt,-3.6%,-12.5%,nt
CN1CCC(N(C)c2ccc(C(N)=O)cc2[N+](=O)[O-])CC1,-8.0,-3.3,5.2%,-0.8%,-1.3%,0.2%
CS(=O)(=O)c1ccc2nc(NC(=O)C3=NN(c4ccccc4)C(=O)CC3)sc2c1,-3.7,-10.9,-0.8%,2.0%,-5.0%,10.3%
Cc1ccc(Nc2nc(N)nc(CSc3nccn3C)n2)cc1,51.7*,68.8*,0.4%,4.7%,14.7%,-4.2%
O=S(=O)([N-]c1nc2ccccc2nc1-[n+]1ccccc1)c1ccccc1,-3.2,8.8,4.8%,-19.5%,3.1%,-3.1%
O=C(/C=C/c1ccccc1)Oc1cccc2cccnc12,8.7,23.5,-21.2%,-16.9%,?,1.4%
C[C@H](NS(=O)(=O)c1ccc2c(c1)OCCCO2)C(=O)N1CCN(Cc2ccc(C#N)cc2)CC1,nt,nt,nt,0.4%,10.0%,nt
O=C(c1cc(COc2ccc(F)cc2F)on1)N1CCN(C(=O)c2ccco2)CC1,8.3,-5.2,nt,-3.4%,-13.0%,-10.8%
CC(=O)c1ccc(N=Nc2c(C)[nH][nH]c2=O)cc1,nt,nt,nt,-14.8%,3.8%,nt
Cc1cc(NC(=O)C2CCCN(S(=O)(=O)c3cccc4nonc34)C2)ccc1Br (stereo unspecified),-9.7,-11.2,nt,1.7%,nt,nt
O=C(Nc1ccc(C(=O)Oc2ccccc2)c(O)c1)c1ccccc1,27.7*,81.8*,-13.9%,-1.2%,14.3%,-1.4%
C/C(=N\NC(=O)c1cccc(Br)c1)c1ccccn1,26.6*,87.4*,?,-2.6%,?,1.8%
O=C(Nc1cccc(Cl)c1)NC1CCCCC1,37.9*,91.5*,-7.2%,0.5%,1.9%,-0.1%
CCOC(=O)/C(C#N)=C\C=C1C=CN(C)C=C1,35.1*,62.8*,-16.2%,-6.8%,-24.5%,-10.6%
O=C(/C=C/c1ccc2ccccc2c1)c1ccoc1,33.6*,52.8*,4.2%,2.8%,-18.8%,1.7%
CCOc1ccc(-c2nonc2NC(=O)c2ccco2)cc1OCC,18.3,36.1*,nt,2.2%,4.7%,-9.2%
CN(C)c1ccc(CNC(=O)c2sc3ncccc3c2-n2cccc2)cc1,nt,nt,nt,4.8%,nt,nt
O=C(C(=O)N1CCC(Cc2ccccc2)CC1)c1cccc(Br)c1,nt,nt,nt,nt,-7.7%,nt
COc1ccc(OC)c(CCNC(=O)c2nn(C)c3c2CSc2ccccc2-3)c1,nt,nt,nt,2.4%,nt,nt
Cc1ccc(C(=O)Sc2cccccc2=O)cc1,77.8*,134.9*,17.2%,0.9%,?,-12.4%
O=C(N/N=C/c1ccccc1)c1n[nH]c2c1CCCC2,27.1*,75.7*,1.3%,1.9%,14.5%,-9.3%
